In all, about 69,000 compounds went through this assay and about 8,600 (12%) showed an effect of 50% or more. The sample as a whole holds a higher share of strong results than the screen did.

The test system of the test is Plasmodium berghei. Put plainly: Screen against P. berghei liver stage (PbLuc), transformed with Luciferase, at 10uM. The test is classed as functional, HepG2. The note with it: tested at 10 uM.
For the compound `CC(=O)N1CCCC(c2ccc(Cc3ccccc3)cn2)C1` (stereo not drawn), the INHIBITION came out at 37.6%.

Consider `O=C(CCC1CCCC1)NCCn1nc(C2CCNC2)c2cccnc21` (stereo not drawn), for which the INHIBITION was 38.7%.

Regarding `CC(=O)N1CCC2(CC1)c1ncc(-c3ccccc3)n1CCN2C(C)=O`, the INHIBITION is recorded as -15.3%.

For the compound `NC(=O)c1ccccc1Oc1cccc(C2CCCNC2)n1` (stereo not drawn), the INHIBITION is -13.2%.

For `COc1cccc(CN2C[C@@H]3COC[C@]3(COCc3ccncc3)C2)c1`, the INHIBITION is 28.4%.

For `CCc1nnc2n1CCN(C(=O)c1ccc3[nH]nnc3c1)C2`, the INHIBITION worked out at -1.85%.

Turning to `Cc1ccc(CNC(=O)c2nc3c(o2)CN(C(=O)c2cccnc2)C3)o1`, the INHIBITION stood at -21.1%.

As to `Cn1cnc(S(=O)(=O)N2CC3(CCN(CC4CC4)C3)C2)c1`, the INHIBITION is 67.5%.

As for `CSc1ncccc1C(=O)Nc1ccc(Cn2ccccc2=O)cc1`, the INHIBITION is reported as 9.16%.

Regarding `Cn1cc(CN2CCC3(CC2)CC(Nc2nccs2)CO3)cn1` (stereo not drawn), the INHIBITION was 13.6%.

As to `Cc1ccc(CN(CCCn2ccnc2)Cc2cnc(N(C)C)nc2)s1`, the INHIBITION is -16.5%.

Consider `c1ccc(CCc2n[nH]c(CCN3CCCCC3)n2)cc1`, for which the INHIBITION was 38.5%.

Regarding `CS(=O)(=O)NCC(=O)NC1CCCN(c2ccccn2)C1` (stereo not drawn), the INHIBITION is recorded as 7.605%.

In the case of `Cn1ccc(C(=O)N2CCC(Cc3ccc4ncccc4c3)CC2)n1`, the INHIBITION came out at 28.1%.

For the compound `CC(C)c1noc(C(C)S(=O)(=O)Cc2nc(C3CC3)no2)n1` (stereo not drawn), the INHIBITION is 70%.

For the compound `C1CCC(c2nn3c(C4CCCO4)nnc3s2)C1` (stereo not drawn), the INHIBITION amounted to 1.24%.

Turning to `c1cnc(N2CCC3(CCN(CC4CCOC4)C3)CC2)nc1` (stereo not drawn), the INHIBITION is 34.7%.

With `O=C(Nc1ccc2c(c1)OCO2)Nc1cnn(C2CCOCC2)c1`, the INHIBITION is 36.5%.

Take `Cc1ccc(S(=O)(=O)NCCCN2CCC(O)CC2)cc1Cl`: the INHIBITION is listed as 51.4%.

With `CCCN1CCCN(C(=O)Nc2ccc3c(c2)OCO3)CC1`, the INHIBITION was -42.1%.

As for `COC1CCN(c2ccc(F)cc2CN(C)C(=O)c2cc[nH]n2)CC1`, the INHIBITION turned out to be -74.8%.

`COc1c(CNCCc2c[nH]c3cc(F)ccc23)c(C)nn1C`: the INHIBITION was determined as 70.2%.

Turning to `Cc1noc(OCC(=O)N2CCCCC2C)n1` (stereo not drawn), the INHIBITION is recorded as -26.4%.

For `Cc1cccc(CN2CCC3(CCCN(C(=O)c4ccsc4)C3)C2=O)n1` (stereo not drawn), the INHIBITION is recorded as 12.6%.

As for `CCOCC1CN(C(=O)[C@H]2CCCO2)Cc2nnn(CC3CC3)c21` (stereo partly drawn), the INHIBITION is reported as 57.1%.

Turning to `c1csc(CN2CCCC3(COCCN(Cc4c[nH]nn4)C3)C2)c1` (stereo not drawn), the INHIBITION turned out to be 31.7%.

With `CC(C)c1nc2c(n1C)CCN(Cc1nc(-c3ccsc3)no1)C2`, the INHIBITION is recorded as 47.6%.

Take `CSCC1CCCN(c2ncnc3oc(C)nc23)C1` (stereo not drawn): the INHIBITION is -0.532%.

As for `Cc1ccc(CCNc2ncnc3sc4c(c23)CCNC4)o1`, the INHIBITION came out at -158%.

With `CC(C)C1CN(C(=O)c2ccncc2)CCS1` (stereo not drawn), the INHIBITION is reported as 19.6%.

Turning to `COc1cccc(N2CCC(CNc3cc(C)nc4ncnn34)C2)c1` (stereo not drawn), the INHIBITION stood at 65.5%.

As to `CC(C)c1[nH]c2ncccc2c1CN1CCN(S(=O)(=O)N(C)C)CC1`, the INHIBITION came to -33.6%.

Consider `COCCNC(=O)NCc1ccc(-n2ccc(C(F)(F)F)n2)cc1`, for which the INHIBITION is -42.1%.

In the case of `O=c1[nH]c2nc(NC3CC3)ncc2c(=O)n1-c1ccc(F)cc1`, the INHIBITION is 13.8%.

Consider `CC(C)Cn1ccc2c(NC(=O)c3n[nH]c4c3CCC4)cccc21`, for which the INHIBITION worked out at 90.8%.

As to `O=C(N[C@@H]1CCC[C@@H](N2CCOCC2)[C@@H]1O)c1ncccn1`, the INHIBITION is recorded as 36.4%.

Turning to `Cc1ccc(F)c2c1N(C(=O)Cc1c(C)nn(C)c1C)CCC2`, the INHIBITION stood at -19.1%.

With `CN(Cc1ccc(-n2ccnc2)cc1)CC1CCCN1c1cccnn1` (stereo not drawn), the INHIBITION is -12.1%.

Turning to `CCc1nnc(NC(=O)CCN2CC=C(c3cnn(C)c3)CC2)s1`, the INHIBITION is 60.2%.

Regarding `CN(C)C(=O)CN1CCC2(COCc3cnc(-c4ccccc4)nc32)C1` (stereo not drawn), the INHIBITION turned out to be 91%.

With `Cn1ncc2c(=O)[nH]c(CN3CCC(Cc4ccccc4)CC3)nc21`, the INHIBITION is on record as 52.7%.

As for `O=C(Cc1cccc(F)c1)NCCNS(=O)(=O)C1CCCC1`, the INHIBITION was determined as 25.3%.

Take `Brc1ccc(CNCc2nnc3n2CCC3)s1`: the INHIBITION was 36.7%.

Regarding `COC(=O)c1ncccc1N1CCCC1`, the INHIBITION is recorded as -0.71%.

For `CC(C)c1nn(C)c(N(C)C)c1CNC1CCc2cc(F)ccc21` (stereo not drawn), the INHIBITION was found to be -25.3%.

Take `O=C(c1ccc[nH]1)N1CCc2onc(COc3cccnc3)c2C1`: the INHIBITION was 21.8%.

As for `CN(C)S(=O)(=O)NCC(Cc1cccc(F)c1)N1CCNC1=O` (stereo not drawn), the INHIBITION is -15.3%.

For `CCNC(=O)CNC(=O)Nc1cccc(Cl)c1SC(F)F`, the INHIBITION turned out to be 64.3%.

Consider `COCCO[C@@H]1CCN(Cc2csc(C)n2)[C@H]1Cc1ccccc1`, for which the INHIBITION was determined as 18.1%.

On to `CN1CCOC(CNCCc2ccccn2)C1` (stereo not drawn), for which the INHIBITION is 39.5%.

As to `COc1cc(Cc2nc3c([nH]2)CC(C)(C)CNC3=O)cc(OC)c1`, the INHIBITION came to 59.4%.

Consider `OC1(Cn2ccc3ncccc32)CCN(Cc2cc(F)cc(F)c2)CC1`, for which the INHIBITION came out at 54.4%.

Regarding `CN(C)C(=O)CN1CCC2(CC1)C[C@@H](O)[C@H](c1ccccc1)NC2=O`, the INHIBITION is reported as 22%.
